TDP1 cell CPT – qHTS for Inhibitors of human tyrosyl-DNA phosphodiesterase 1 (TDP1): qHTS in cells in presence of CPT; chicken DT40 Tdp1-/-;hTDP1 cells + 20 nM CPT, ATP luminescence, 48 h; Potency, µM (titrated, usually from 46.2 µM), most hits filed as inhibitors; 12% of 420,000 active; also: nearly all actives have a fitted effect of over 55% in size
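Chicken DT40 Tdp1-/- cells stably complemented with human TDP1 were seeded at 400 cells/well in medium containing 20 nM camptothecin, exposed to pin-transferred compounds, and grown at 37 °C for at least 48 hr. Viability was read as ATP luminescence.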
VP16 counter – VP16 counterscreen qHTS for inhibitors of ROR gamma transcriptional activity. Drosophila S2 Gal4-VP16 UAS-luciferase, luminescence, 20 h. Potency, µM (doses to about 53.6 µM), most hits filed as inhibitors. 3.5% of 310,000 active. AID 2546, 2010;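 also: Gal4-VP16 expression switched on by copper sulfate through the metallothionein promoter; nearly all actives have a fitted effect of over 50% in size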
RORgamma inh – qHTS for inhibitors of ROR gamma transcriptional activity; Potency, µM (highest dose often 53.6 µM), actives largely listed as inhibitors; Drosophila S2 Gal4-RORgamma UAS-luciferase reporter, 20 h; 5.4% of 310,000 active; Nuclear receptor ROR-gamma (Mus musculus), P51450; AID 2551, 2010; also: nearly all actives have a fitted effect of over 60% in size
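Read-out: Photinus luciferase luminescence; inhibitors lower reporter signal. Insect Schneider cells with Gal4-ROR gamma fusion under metallothionein promoter, UAS reporter; 700 uM final copper sulfate induction, 20 hr, ambient temperature.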
12-LOX inh – Primary qHTS assay for inhibitors of human arachidonate 12S-lipoxygenase (ALOX12): Round 2 | Polyunsaturated fatty acid lipoxygenase ALOX12 (Homo sapiens), P18054 | purified 12hLO, xylenol orange hydroperoxide absorbance | Potency, µM (series often up to 108 µM), hits mostly inhibitors | 1.1% of 580,000 active
Target sequence (P18054 whole entry, looked up): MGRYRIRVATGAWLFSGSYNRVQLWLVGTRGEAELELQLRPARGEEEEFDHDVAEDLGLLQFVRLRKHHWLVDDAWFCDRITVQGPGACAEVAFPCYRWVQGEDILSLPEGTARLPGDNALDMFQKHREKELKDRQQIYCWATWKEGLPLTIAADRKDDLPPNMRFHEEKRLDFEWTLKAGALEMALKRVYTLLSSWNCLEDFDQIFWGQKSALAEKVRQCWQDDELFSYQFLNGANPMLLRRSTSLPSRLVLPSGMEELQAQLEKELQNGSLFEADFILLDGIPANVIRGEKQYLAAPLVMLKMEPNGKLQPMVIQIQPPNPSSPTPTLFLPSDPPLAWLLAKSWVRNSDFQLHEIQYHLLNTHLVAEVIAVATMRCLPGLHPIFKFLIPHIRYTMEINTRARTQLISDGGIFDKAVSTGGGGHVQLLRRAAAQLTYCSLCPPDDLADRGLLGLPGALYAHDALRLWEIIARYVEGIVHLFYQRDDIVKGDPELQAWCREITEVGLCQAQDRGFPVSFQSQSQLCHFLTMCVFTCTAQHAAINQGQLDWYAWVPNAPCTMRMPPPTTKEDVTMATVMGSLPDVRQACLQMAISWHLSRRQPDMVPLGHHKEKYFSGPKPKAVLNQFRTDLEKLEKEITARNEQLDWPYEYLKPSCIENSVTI
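Purified human 12hLO at 150 nM in 25 mM Hepes, 0.01% Triton X-100, pH 7.0, preincubated 15 min at room temperature with compound. Reaction started with 40 uM arachidonic acid, 30 min at room temperature. Hydroperoxide measured by Fe-xylenol orange, 573/405 nm absorbance ratio.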
ELG1 DNA repair – qHTS screen for small molecules that inhibit ELG1-dependent DNA repair in human embryonic kidney (HEK293T) cells expressing luciferase-tagged ELG1. HEK293T ELG1-luciferase reporter, luminescence, 16 h; DNA damage induced by 5-fluorouridine. Potency, µM (series often up to 46.1 µM), most hits filed as inhibitors. 2.3% of 330,000 active; also: nearly all actives have a fitted effect of over 55% in size
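Cells (2,000 per well) received 5-fluorouridine plus test compound or DMSO and were incubated 16 hr at 37 °C, 5% CO2. Luciferase activity was read by luminescence 30 min after ONE-Glo addition; signal suppression marked inhibition of damage-induced ELG1 function.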
TDP1 cell noCPT – qHTS for Inhibitors of human tyrosyl-DNA phosphodiesterase 1 (TDP1): qHTS in cells in absence of CPT; 15% of 420,000 active; DT40 Tdp1-/- hTDP1 cells, no CPT, ATP luminescence, 48 h; Potency, µM (top dose mostly 46.2 µM), usual class: inhibitors; also: nearly all actives have a fitted effect of over 55% in size
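Seeded 400 DT40-hTDP1 cells/well (vehicle DMSO, no 20 nM CPT); pinned compounds; ≥48 hr at 37 °C; CellTiter-Glo luminescence as viability measure.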
A number is an active result; 0 = inactive; ? = inconclusive; - = not tested or not shown. This is a sample that favours compounds with a hit; in the whole collection about 15% have one here. Calls follow the shape of the dose curve; as a rule, active = well fitted curve in the direction sought with a large enough effect; inconclusive = small, poorly fitted or top-dose-only effect, or another doubt; inactive = no such curve, though single readings can be large; an effect the other way counts as inactive or inconclusive.

SMILES | TDP1 cell CPT | VP16 counter | RORgamma inh | 12-LOX inh | ELG1 DNA repair | TDP1 cell noCPT
CCOC(=O)c1ccc2ncc(C(=O)OCC)c(NCCCOC(=O)c3cccnc3)c2c1 | - | - | - | 0 | - | -
COc1cc(CCCN2C(N)=NC[C@@H]2Cc2ccc(O)cc2)cc(OC)c1OC | 0 | 0 | 0 | ? | ? | 0
CCOC(=O)C1CCC(CNC(=O)N2CCCC2c2ccc(OC)cc2)CC1 (centres undefined) | - | - | - | 0 | - | -
Cc1ccc2c(c1)sc(=NC(=O)c1cccs1)n2C | ? | 7.9µM | 8.9µM | 0 | ? | 0
CC1(C(=O)NS(=O)(=O)C2CC2)CCCN(C(=O)c2ccc(F)c(Cl)c2)C1 (centres undefined) | 5.8µM | - | - | 0 | - | 5.2µM
CC1CCN(CCCNC(=O)CCc2nnc3n(CCc4ccccc4)c(=O)c4ccccc4n23)CC1 | ? | 0 | 0 | 0 | ? | 16µM
CCOc1cccc(CNn2cnnc2)c1OCc1ccccc1Cl | 0 | 0 | 0 | 0 | 0 | 0
CC(=O)Nc1ccc(C2=NNC(=Nc3cccc(S(=O)(=O)N(C)C)c3)SC2)cc1 | 6.5µM | ? | 0 | - | ? | 5.8µM
CCN(CC)C(=O)c1cccc(-c2csc(C(C)(O)c3ccc(F)c(F)c3)n2)c1 (centres undefined) | ? | - | - | - | - | 20.6µM
CCc1nnc(NC(=O)CSc2nnc(-c3ccccc3O)n2-c2ccc(C)cc2C)s1 | ? | ? | 1.6µM | 0 | - | 23µM
O=S(=O)(NCCS(=O)(=O)N1CCN(c2ccccc2)CC1)c1ccccc1 | 0 | 0 | 0 | 0 | 0 | ?
COc1ccc(OC)c(NS(=O)(=O)c2ccc(SC)cc2)c1 | 9.2µM | 0 | 0 | 0 | ? | 16µM
Cc1ccc(Nc2nc(N3CCN(C)CC3)nc(N)c2[N+](=O)[O-])cc1C | - | ? | 0 | - | 8.2µM | -
Cc1ccc(CSCCC(=O)N2CCN(c3ccc(F)cc3)CC2)cc1 | 0 | - | - | 0 | - | 0
Cc1ccccc1NC1(c2nnnn2-c2ccccc2)CCCC1 | - | - | - | 0 | - | -
Cc1ccccc1S(=O)(=O)NCc1ccc(N2CCN(C)CC2)cc1 | ? | 0 | 0 | 0 | 0 | ?
O=C(CN1C(=O)S/C(=C\c2ccccc2F)C1=O)NC1C=CS(=O)(=O)C1 (centres undefined) | 15µM | 0 | 0 | 0 | ? | ?
O=C1CCCN1CCCN1C(=O)[C@@H]2C[C@@H](O)CN2C2(CN(Cc3ccc(Cl)cc3)C2)C1=O | - | - | - | 0 | - | -
C=CCNC(=S)N/N=C/c1ccc(-c2ccc(OC)cc2)o1 | 4.1µM | 1.8µM | 0.56µM | 40µM | ? | 4.6µM
COC(=O)c1ccc2ccccc2c1OS(=O)(=O)c1ccc(S(C)(=O)=O)cc1 | - | - | - | 0 | - | -
Cc1ccc(Cl)cc1N1CCN(CCCNC(=O)c2ccc3nc(N4CCCCC4)sc3c2)CC1 | 20.6µM | - | - | 0 | - | 11.6µM
CCN(C[C@H]1N[C@@](CC)(C(=O)OC)[C@H]2C(=O)N(Cc3ccccc3)C(=O)[C@@H]12)C(=O)c1ccc(C)cc1 | ? | - | - | 0 | 8.2µM | 15µM
Cc1onc(-c2c(Cl)cccc2Cl)c1C(=O)c1c[nH]c(C(=O)NCC2CCCO2)c1 (centres undefined) | ? | 0 | 0 | 0 | 18µM | 13µM
CC(C)CCC(CCNCc1ccccn1)c1ccc2c(c1)OCO2 (centres undefined) | ? | 0 | 0 | ? | 0 | ?
Cc1ccc(CNC(=O)c2cc3c(C)nc4ccccc4c3o2)cc1 | 9.2µM | 17.8µM | 0 | 0 | 14.6µM | 7.31µM
SMILES | TDP1 cell CPT | VP16 counter | RORgamma inh | 12-LOX inh | ELG1 DNA repair | TDP1 cell noCPT
O=S(=O)(NCCS(=O)(=O)N1CCN(c2cccc(Cl)c2)CC1)c1ccc(F)cc1 | 0 | - | - | 0 | - | 21µM
Nc1cccc(C(=O)Nc2ccc(N)cc2Cl)c1 | 0 | 0 | 0 | 0 | ? | 0
COCC(=O)NC1CCC12CCN(C(=O)c1ccoc1)CC2 (centres undefined) | - | - | - | 0 | - | -
COCc1c(C(=O)OCC(=O)c2c(N)n(CC(C)C)c(=O)n(C)c2=O)oc2ccccc12 | 18µM | 0 | 0 | 0 | ? | 21µM
CSc1ccccc1N=CC1=C(O)CC(C)(C)CC1=O | 0 | 0 | 0 | 0 | 0 | 0
Cc1nn(CC(=O)N(C(C)C)C(C)C)c(C)c1S(=O)(=O)NC(C)(C)C | - | - | - | 0 | - | -
Cc1ccc2cc(CN(Cc3cccs3)Cc3nnnn3CC3CCCO3)c(=O)[nH]c2c1 (centres undefined) | ? | 0 | 0 | ? | ? | ?
Cc1ccc2nc(-c3ccccc3)c(Cc3cccc(F)c3)n2c1 | ? | - | - | ? | - | 20.6µM
COCc1cn([C@H]2CO[C@H]3[C@@H]2OC[C@@H]3N)nn1 | - | - | - | 0 | - | -
CC(OC(=O)c1cc(=O)[nH]c2ccccc12)C(=O)NC1(C#N)CCCCC1 (centres undefined) | - | - | - | 0 | - | -
CC(C)c1ccc(Nc2nnns2)cc1 | 0 | 0 | 0 | ? | ? | 0
c1ccc(-c2nnc(CN3CCCc4ccccc43)o2)cc1 | ? | ? | 0 | 0 | ? | 23µM
C=CCNC(=S)Nc1nc2c(cc1C(=O)OCC)COC(C)(C)C2 | 0 | 0 | 10µM | ? | ? | 0
Cc1nc(SCC(=O)Nc2ccc(Cl)cc2)c(C#N)c2c1CCCC2 | - | - | - | 0 | - | -
COc1ccc2nc(NC(=O)c3cccc(OCc4c(C)noc4C)c3)sc2c1 | 3.3µM | ? | 11µM | 0 | 26µM | 2.9µM
O=C(c1cc([N+](=O)[O-])ccc1N1CCOCC1)N1CCCCC1 | 0 | 0 | 0 | 0 | 0 | 0
COc1ccc(-c2nc3c(Cl)cc(C(F)(F)F)cn3c2Cc2cccc(F)c2)cc1OC | 23µM | - | - | 0 | - | 18µM
CCOC(=O)c1c(NC(=O)c2ccc(S(=O)(=O)N3CCOCC3)cc2)sc2c1CC(C)(C)NC2(C)C | ? | 0 | 0 | 0 | 0 | ?
COc1ccc(CN(C)CC2CCCN(CCc3ccc(F)cc3)C2)cc1OC (centres undefined) | 16.4µM | 0 | 0 | ? | 0 | 23.1µM
CCOC(=O)c1cnc(SCC(=O)Nc2ccc(C)c(Cl)c2)nc1N | - | - | - | 0 | - | -
O=[N+]([O-])c1ccc2nc(Cl)nc(-c3ccccc3)c2c1 | 12µM | 0 | 0 | - | 0 | 7.3µM
COc1cc(=O)n2c(c1C(=O)Nc1cccc(F)c1C)CCCC2 | - | - | - | 0 | - | -
Cc1ccc(SCc2cn3ccccc3n2)cc1 | 0 | ? | 10µM | ? | ? | ?
NC(=O)c1ccccc1N/C=C/C(=O)c1ccc(Cl)cc1Cl | ? | 3.98µM | 0.631µM | 0 | ? | 18.4µM
O=C(NNC(=S)NC(=O)c1ccccc1[N+](=O)[O-])c1ccccc1O | ? | 0 | 0 | 0 | 0 | 18µM
